The values below come from PubChem BioAssay (Tox21).

In test [1] the target is Thyrotropin receptor (Homo sapiens) (UniProt P16473). As to the kind of experiment: qHTS assay to identify small molecule agonists of the thyroid stimulating hormone receptor (TSHR) signaling pathway (AID 1224843; calls by dose curve; also: nearly all actives have a fitted effect of over 45% in size; also: potency is read from the fitted curve at half-maximal effect). The procedure, abridged:
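Agonist-mode screen: TSHR HEK293 cells received test chemicals for half an hour at room temperature, then HTRF cAMP detection reagents for one hour prior to fluorescence measurement. Each chemical ran as a 15-concentration series, triplicated.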
A general note: qHTS replaces the single test concentration by a dilution series.

A short description of test [2]: qHTS assay to identify small molecule agonists of the hypoxia (HIF-1) signaling pathway - cell viability counter screen (AID 1224844; calls by dose curve; also: nearly all actives have a fitted effect of over 50% in size; also: potency is read from the fitted curve at half-maximal effect). The procedure, abridged:
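In this counter screen, HRE-bla ME-180 cell viability after 17 hrs of compound exposure at 37C was read by CellTiter-Glo luminescence, multiplexed with the beta-lactamase reporter measurement.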

A short description of test [3]: qHTS assay to identify small molecule agonists of H2AX (AID 1224845; active = well fitted activation curve with a large enough effect in the signal ratio in the repeat runs, not every such curve was filed as active; the % refers to the signal ratio). The procedure, abridged: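 Wild-type CHO-K1 cells, plated overnight, exposed 3hr at 37C to 15 concentrations (0.76% DMSO final). Lysed, then HTRF anti-pH2AX (S139) cryptate and anti-H2AX-d2 antibodies, 24 hr room temperature; 665/620 nm emission read.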
A short description of test [4]: qHTS assay to identify small molecule agonists of the hypoxia (HIF-1) signaling pathway (AID 1224846; active = well fitted activation curve with a large enough effect in the signal ratio in the repeat runs, not every such curve was filed as active; the % refers to the signal ratio). The procedure, abridged:
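ME-180 HRE-bla reporter cells; compounds in DMSO, 17 h at 37C; read-out beta-lactamase via CCF4-AM FRET.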

Test [5] is described as follows: qHTS assay to identify small molecule agonists of H2AX - cell viability counter screen (AID 1224847; calls by dose curve; also: top concentration of the series differs between compounds; nearly all actives have a fitted effect of over 30% in size). The procedure, abridged: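 Counter-screen for viability: CellTiter-Glo ATP luminescence read after 3 h compound treatment (15-point titration, 0.76% DMSO final) of CHO-K1 cells at 37C, with 30 min room-temperature reagent incubation.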
Test [6] in a line: qHTS RealTime-Glo MT Cell Viability Assay in HEK293 cells - 32 hour (AID 1224868). Also: top concentration of the series differs between compounds; nearly all actives have a fitted effect of over 50% in size. The procedure, abridged: (§1)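 Assay medium contained NanoLuc luciferase plus cell-permeant prosubstrate, added with HEK293 cells at 600 cells/well. After 5 h at 37 C/5% CO2 compounds were added; plates stayed at 37 C for 40 h with serial luminescence reads.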
The nature of test [7]: A CellTox Green Cytotoxicity Assay to monitor cytotoxicity in HEK293 cells - 0 hour (AID 1224869). Also: nearly all actives have a fitted effect of over 50% in size. The method in brief: (§2)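 Real-time, in one plate: 600 HEK293 cells/well with dead-cell DNA dye, pinned compound after 5 h, 37 C incubation over 40 h; viable cells give no appreciable fluorescence.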
Test [8] is described as follows: qHTS RealTime-Glo MT Cell Viability Assay in HepG2 cells - 40 hour (AID 1224870). Also: nearly all actives have a fitted effect of over 50% in size. The method in brief: (§3)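 HepG2 cells (600/well) mixed with RealTime-Glo MT reagent, settled 5 h at 37 C/5% CO2 before compound addition. Nonlytic NanoLuc luminescence from viable-cell prosubstrate reduction read repeatedly during 40 h treatment at 37 C.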
Test [9] is described as follows: A CellTox Green Cytotoxicity Assay to monitor cytotoxicity in HEK293 cells - 40 hour (AID 1224871). Also: nearly all actives have a fitted effect of over 45% in size. The procedure, abridged:
as §2

A short description of test [10]: qHTS RealTime-Glo MT Cell Viability Assay in HEK293 cells - 16 hour (AID 1224872). The procedure, abridged: as §1
Test [11] is described as follows: qHTS RealTime-Glo MT Cell Viability Assay in HepG2 cells - 8 hour (AID 1224873). Also: nearly all actives have a fitted effect of over 55% in size. The procedure, abridged:
as §3

A short description of test [12]: qHTS RealTime-Glo MT Cell Viability Assay in HEK293 cells - 40 hour (AID 1224874). Also: nearly all actives have a fitted effect of over 50% in size. Conditions: RealTime-Glo luminescence; max response: active compounds read low. The procedure, abridged:
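Kinetic, non-lysing viability readout. Seed HEK293 (600/well) with reagent, incubate 5 h at 37 C/5% CO2, pin 23 nL compound in DMSO, incubate at 37 C, read luminescence at 0, 8, 16, 24, 32, 40 h.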

The nature of test [13]: A CellTox Green Cytotoxicity Assay to monitor cytotoxicity in HEK293 cells - 24 hour (AID 1224875). Also: nearly all actives have a fitted effect of over 45% in size. The procedure, abridged: as §2
Test [14] is described as follows: A CellTox Green Cytotoxicity Assay to monitor cytotoxicity in HepG2 cells - 16 hour (AID 1224876). Also: nearly all actives have a fitted effect of over 45% in size. The procedure, abridged: (§4)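 Cytotoxicity was tracked as dead-cell DNA fluorescence in HepG2 cells treated with test compounds at 37 C; each time-point value comes from one kinetic series spanning 0, 8, 16, 24, 32 and 40 h.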
Test [15] in a line: qHTS RealTime-Glo MT Cell Viability Assay in HepG2 cells - 32 hour (AID 1224877). Also: nearly all actives have a fitted effect of over 55% in size. The method in brief:
(§5)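 qHTS, HepG2, 600 cells/well, RealTime-Glo (NanoLuc + prosubstrate) added with cells; 5 h preincubation; DMSO compound addition; 37 C; luminescence at 0/8/16/24/32/40 h.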

Test [16] can be described thus: A CellTox Green Cytotoxicity Assay to monitor cytotoxicity in HepG2 cells - 24 hour (AID 1224878). Also: nearly all actives have a fitted effect of over 45% in size. The method in brief: as §4
Test [17] is described as follows: A CellTox Green Cytotoxicity Assay to monitor cytotoxicity in HepG2 cells - 40 hour (AID 1224879). Also: nearly all actives have a fitted effect of over 40% in size. The procedure, abridged:
as §4

Test [18] is described as follows: qHTS assay to identify small molecule antagonists of the estrogen related receptor (ERR) signaling pathway from Tox21 library (AID 1224848). Also: nearly all actives have a fitted effect of over 50% in size. Also: potency is read from the fitted curve at half-maximal effect. The procedure, abridged:
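Quantitative high-throughput format: ERR reporter cells (2,000/well) pre-incubated 6 h, treated 18 h at 37 C with compounds in DMSO alongside positive and negative controls, then read by ONE-Glo luminescence.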

Test [19] in a line: qHTS assay to identify small molecule agonists of the estrogen related receptor (ERR) signaling pathway from Tox21 library (AID 1224849; calls by dose curve; also: nearly all actives have a fitted effect of over 15% in size). Conditions: ERR reporter cell line, ONE-Glo luciferase, 18 h; at 92.4 µM (top of the series) unless noted. The procedure, abridged:
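Luciferase activity in ERR pathway reporter cells served as the agonist readout; exposure lasted 18 h at 37 C, with ONE-Glo detection after 30 min at room temperature.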

Test [20] can be described thus: qHTS RealTime-Glo MT Cell Viability Assay in HepG2 cells - 24 hour (AID 1224867). Also: nearly all actives have a fitted effect of over 50% in size. The method in brief:
as §5

Molecules are shown by their SMILES. Values joined by “and” are separate entries in the source; they are usually repeats but may differ in a detail not shown here. Equal entries are not always repeated. Values without a mark were called inactive. Records with an inconclusive call do not appear. Active and inactive are the calls of the source. Unless noted, calls follow the shape of the dose curve; as a rule, active = well fitted curve in the direction sought with a large enough effect in the repeat runs; inconclusive = weak or mixed curves; inactive = no such curve, though single readings can be large; an effect the other way counts as inactive or inconclusive.
% is scaled to controls: 0 for no effect and ±100 for the full control effect.

Thyrotropin receptor (Homo sapiens), sequence (P16473 whole entry, looked up): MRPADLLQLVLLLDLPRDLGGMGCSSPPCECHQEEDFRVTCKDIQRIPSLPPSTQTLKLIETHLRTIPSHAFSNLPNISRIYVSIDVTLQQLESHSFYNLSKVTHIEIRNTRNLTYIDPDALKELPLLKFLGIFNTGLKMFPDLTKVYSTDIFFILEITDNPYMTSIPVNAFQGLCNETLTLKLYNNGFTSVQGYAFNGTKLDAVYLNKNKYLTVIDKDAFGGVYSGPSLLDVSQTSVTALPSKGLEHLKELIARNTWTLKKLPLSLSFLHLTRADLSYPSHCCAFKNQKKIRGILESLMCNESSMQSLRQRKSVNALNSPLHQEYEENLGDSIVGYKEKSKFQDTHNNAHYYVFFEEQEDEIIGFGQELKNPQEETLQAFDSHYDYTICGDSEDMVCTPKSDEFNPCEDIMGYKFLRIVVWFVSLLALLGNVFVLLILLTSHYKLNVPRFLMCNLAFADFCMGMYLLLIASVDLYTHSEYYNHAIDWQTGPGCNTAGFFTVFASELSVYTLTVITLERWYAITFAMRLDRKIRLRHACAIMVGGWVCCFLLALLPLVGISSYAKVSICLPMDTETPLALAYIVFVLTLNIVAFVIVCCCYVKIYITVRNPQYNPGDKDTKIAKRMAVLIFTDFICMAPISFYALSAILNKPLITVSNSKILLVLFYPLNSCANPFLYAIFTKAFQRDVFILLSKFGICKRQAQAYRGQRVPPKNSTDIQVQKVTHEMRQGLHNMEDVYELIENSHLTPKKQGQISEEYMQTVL

As for `NNC(=O)c1cccnc1`, the Potency entry in test [1], in [2], in [3], in test [5], in test [6] and in [7] was “inactive” in each case. Moreover, the Potency entry in [8], in test [9], in test [10], in test [11], in test [13] and in test [14] was “inactive” throughout. Moreover, the Potency result in test [15], in test [16] and in [17] was “inactive” throughout. For the same molecule, in test [4], the molecule was called inactive. In [12], the max response is 12.4%.

`NCC(CC(=O)O)c1ccc(Cl)cc1` (configuration not stated): in [1], the activation was 16.4% [at 0.349 µM]. Also, the results for the activity change, negative = cytotoxicity in test [2], in test [5] and in test [20] were -2.38% [at 0.29 µM], -1.04% [at 0.582 µM] and -0.0323% [at 0.29 µM], respectively. Besides, the activation (H2AX phosphorylation) in test [3] is 0.429% [at 0.582 µM]. Besides, the activity, negative = inhibition in test [18] is 4.98% [at 0.349 µM]. Moreover, the activity change, positive = activation in test [19] was 2.78% [at 0.349 µM]. The activity change, negative = cytotoxic was 7.97% [at 0.29 µM] in test [6], -1.34% [at 0.29 µM] in [8] and -0.345% [at 0.29 µM] in [15]. Moreover, the cytotoxicity in test [7] was -11.1% [at 0.29 µM]; in test [16] it was -3.56% [at 0.29 µM]. Also, the cytotoxicity increase in test [9] was -18.6% [at 0.29 µM]; in [14], -3.17% [at 0.29 µM]; in test [17], -9.33% [at 0.29 µM]. In addition, the viability change, negative = cytotoxic in test [11] is 0.906% [at 0.29 µM]. Further, the max response in test [12] was 8.41%. In [13], the activity change is -19.1% [at 0.29 µM, active compounds read high].

In the case of `O=NN1CCCCCC1`, the Potency result in test [1], in [2], in test [3], in test [5], in test [6] and in [7] was “inactive” each time. For the same molecule, the Potency result in [9], in test [10], in test [11], in test [13], in test [14] and in test [15] was “inactive” in each case. Moreover, the Potency result in test [16] and in test [17] was “inactive” throughout. In addition, the result in [4] was inactive. In addition, the max response in test [12] is 0.127%.

Regarding `CC(C)(OO)c1ccccc1`, in [1], the Potency is 34.4 µM (active). The Potency entry in [2], in [5], in test [18], in test [20], in test [6] and in [7] was “inactive” in each case. Also, the Potency result in test [9], in [10], in test [11], in test [13], in test [14] and in test [15] was “inactive” in each case. For the same molecule, the Potency entry in test [16] and in test [17] was “inactive” in each case. Besides, in test [4], the molecule was classed as inactive. Moreover, the activity change, positive = activation in [19] is 4.39%. In test [12], the max response was -0.0681%.

Consider `CCOP(=O)(OCC)Oc1ccc([N+](=O)[O-])cc1`, for which the Potency result in [1], in test [2], in test [3], in [5], in [20] and in test [6] was “inactive” each time. Besides, the Potency entry in test [7], in test [9], in test [10], in [11], in test [13] and in [14] was “inactive” in each case. For the same molecule, the Potency result in test [15], in [16] and in test [17] was “inactive” throughout. For the same molecule, in test [18], the Potency is 13.9 µM (active) and 12.2 µM (active). Further, in test [19], the activity change, positive = activation was -65.4% and -61.8%.

For `CC1C(=O)C[C@]2(C(C)C)C[C@H]12` (some centres not stated), the Potency entry in test [1], in test [2], in test [3], in test [5], in test [6] and in test [7] was “inactive” throughout. Moreover, the Potency entry in [8], in test [9], in [10], in test [11], in test [13] and in [14] was “inactive” each time. The Potency entry in test [15], in [16] and in test [17] was “inactive” each time. Also, the call in test [4] was inactive. In test [12], the max response was 9.37%.

Consider `O=C(O)C(F)(F)C(F)(F)C(F)(F)C(F)(F)C(F)(F)C(F)(F)C(F)(F)C(F)(F)C(F)(F)F`, for which the Potency result in test [1], in [3], in [5], in [18], in test [20] and in [6] was “inactive” each time. Also, the Potency result in [7], in test [8], in test [9], in test [10], in test [11] and in test [13] was “inactive” each time. The Potency entry in [14], in test [15], in test [16] and in [17] was “inactive” in each case. In addition, the Potency in [2] is 13.8 µM (active). Moreover, the activity change, positive = activation in [19] is 3.44%. The max response in test [12] is 1.42%.
